Source: PubChem BioAssay (EPA / NIEHS)
Results filed as inconclusive are left out. Active and inactive are the calls of the source. Rule for the calls, unless noted: active = hit-call score of the fitted dose curve at least 0.9, where 1 is the maximum; inactive = score below 0.9.

Key:
[1] = CCTE_Harrill_HTTr_Viability_MCF7: CCTE's 6-hour Cell Viability Assessment for the High-Throughput Transcriptomics (HTTr) Platform, in MCF-7 cells cultured in DMEM + 10% fetal bovine serum, Harrill Lab (AID 2284010)
How it was run: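 Propidium iodide exclusion, imaged by high-content analysis, gauged viability after a six-hour exposure across eight concentrations. Cells were MCF-7 grown in DMEM with 10% fetal bovine serum; fits run in both directions against DMSO.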

[2] = CCTE_Harrill_HTTr_Apoptosis_MCF7: CCTE's 6-hour Apoptosis Assessment for the High-Throughput Transcriptomics (HTTr) Platform, in MCF-7 cells cultured in DMEM + 10% fetal bovine serum, Harrill Lab (AID 2284011)
How it was run: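 Read-out: CellEvent Caspase 3/7 Green signal by high content imaging, gain-of-signal indicating apoptosis. MCF-7 cells, DMEM + 10% FBS, eight-point dilution series, 6 h exposure. Curves fitted bidirectionally relative to DMSO negative control.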

[3] = CCTE_Harrill_HTTr_CellCount_MCF7: CCTE's Cell Proliferation Assessment for the High-Throughput Transcriptomics (HTTr) Platform, Harrill Lab (AID 2284012; active = hit-call score of the fitted dose curve at least 0.9, where 1 is the maximum;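 note: cells exposed to compound for six hours; intended direction is loss of nuclei count meaning fewer cells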)
How it was run: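 Cell count from high-content imaging of Hoechst-labeled nuclei serves as viability/growth readout. Chemicals were applied to MCF-7 cells in eight concentrations for six hours, with fitting in both directions relative to DMSO.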

Row | Structure (SMILES) | outcome [1] | outcome [2] | outcome [3] | AC50 [1]
1 | C=C(C)[C@@H]1CC[C@@H](C)C[C@@H]1O | inactive | inactive | inactive | –
2 | S=C(S)NCCNC(=S)S | inactive | inactive | – | –
3 | CN(C)CCOCCN(C)C | inactive | inactive | inactive | –
4 | CN(CCOc1ccc(CC2SC(=O)NC2=O)cc1)c1ccccn1 (configuration not stated) | inactive | inactive | inactive | –
5 | O=C(O)CCCCCCCC(=O)O | inactive | inactive | – | –
6 | CC(=O)OCC=Cc1ccccc1 | inactive | inactive | – | –
7 | CCCCNC(=O)NS(=O)(=O)c1ccc(C)cc1 | inactive | inactive | inactive | –
8 | CC(C)Oc1ccccc1O | inactive | inactive | inactive | –
9 | O=P(c1ccccc1)(c1ccccc1)c1ccccc1 | inactive | inactive | inactive | –
10 | CC(C)=CCO | inactive | – | – | –
11 | CC1CCC(C(C)(C)O)CC1 (configuration not stated) | inactive | – | – | –
12 | CC(=O)C(=O)O | inactive | inactive | inactive | –
13 | COC(=O)C1=C(C)NC(C)=C(C(=O)OCCN(C)Cc2ccccc2)C1c1cccc([N+](=O)[O-])c1 (configuration not stated) | inactive | – | – | –
14 | N#Cc1ccc(CC(=NNC(=O)Nc2ccc(OC(F)(F)F)cc2)c2cccc(C(F)(F)F)c2)cc1 | inactive | – | – | –
15 | O=C(Nc1ccccc1)c1cc([N+](=O)[O-])ccc1Cl | inactive | inactive | – | –
16 | O=C[C@H](O)[C@H](O)[C@H](O)CO | inactive | inactive | – | –
17 | CNC(=O)Oc1ccc2c(c1)[C@]1(C)CCN(C)[C@@H]1N2C | inactive | inactive | inactive | –
18 | CC(CN1c2ccccc2Sc2ccccc21)N(C)C (configuration not stated) | inactive | inactive | – | –

Row | Structure (SMILES) | outcome [1] | outcome [2] | outcome [3] | AC50 [1]
19 | O=C(O)COCCN1CCN(C(c2ccccc2)c2ccc(Cl)cc2)CC1 (configuration not stated) | inactive | inactive | inactive | –
20 | CC1CCC2CC1C2(C)C (configuration not stated) | inactive | – | inactive | –
21 | Cc1ccc(C=O)cc1 | inactive | – | inactive | –
22 | Cc1ccc(C(C)C)cc1O | inactive | – | inactive | –
23 | OCCOCCOCCOCCO | inactive | inactive | inactive | –
24 | CC1(C)CCC(C)(C)c2cc(C(=O)Nc3ccc(C(=O)O)cc3)ccc21 | inactive | inactive | inactive | –
25 | CCCCCCCCCCCCCCCC(=O)O | inactive | inactive | inactive | –
26 | CC(C)(Oc1ccc(CCNC(=O)c2ccc(Cl)cc2)cc1)C(=O)O | inactive | – | inactive | –
27 | CNCCCC12CCC(c3ccccc31)c1ccccc12 | – | inactive | inactive | 47.3 µM (active)
28 | C=O | inactive | – | inactive | –
29 | O=C(O)c1ccc(C(=O)O)cc1 | inactive | inactive | inactive | –
30 | N#Cc1ccccc1 | inactive | inactive | inactive | –
31 | Cc1ccc(C=O)s1 | inactive | – | inactive | –
32 | CCN(CC)CCOC(=O)c1ccc(N)cc1 | inactive | inactive | inactive | –
33 | CC(C)C[C@H]1C(=O)N2CCC[C@H]2[C@]2(O)O[C@](NC(=O)[C@@H]3C=C4c5cccc6[nH]c(Br)c(c56)C[C@H]4N(C)C3)(C(C)C)C(=O)N12 | inactive | – | inactive | –
34 | COc1cc2ncnc(Nc3cccc(Cl)c3)c2cc1OC | inactive | – | inactive | –
35 | O=C(O)CN(CCN(CC(=O)O)CC(=O)O)CCN(CC(=O)O)CC(=O)O | inactive | – | inactive | –
